NPR1 antag – Natriuretic polypeptide receptor (hNpr1) antagonism - Primary qHTS; HEK293 hNpr1 GloSensor cGMP, ANP-stimulated luminescence; Potency, µM (doses to about 46.3 µM), for inactives: at the top dose activity change, negative = inhibition, hits mostly inhibitors; hit rate 1.6% among 76,000; calls by dose curve; further: nearly all actives have a fitted effect of over 60% in size
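Compound pre-incubated 30 min at room temperature on GloSensor-loaded HEK293 cells stably carrying hNpr1 and the pGS-40F cGMP biosensor. Stimulation uses hNppA at 0.1 nM final; luminescence is taken at baseline and 20 min post-agonist.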
HEK cytotox – Cytotoxic Profiling in HEK 293 Cell Line of Diverse Libraries Using Quantitative High-Throughput Screening; Potency, µM (doses to about 115 µM), for the others: at the highest dose activity change, negative = cytotoxicity, usual class: inhibitors; HEK 293 viability, ATP luminescence (CellTiter-Glo), 48-72 h; AID 1345083, 2018; hit rate 6.6% among 94,000; further: nearly all actives have a fitted effect of over 60% in size
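HEK 293 seeded at 250 cells/well receive compound via pintool. After 48 or 72 hr at 37 degree Celsius, 5% CO2 and 95% humidity, CellTiter-Glo is dispensed and luminescence read following 10 min at room temperature.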
NIH3T3 tox – Cytotoxic Profiling in NIH 3T3 Cell Line of Diverse Libraries Using Quantitative High-Throughput Screening | NIH 3T3 viability, CellTiter-Glo ATP luminescence, 48-72 h | Potency, µM (highest dose often 96.7 µM), without a hit: at the highest dose activity change, negative = cytotoxicity, hits mostly inhibitors | hit rate 4.3% among 94,000; further: nearly all actives have a fitted effect of over 55% in size
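NIH 3T3 cells at 400 cells/well received 23 nL of compound by pintool and were incubated 48 or 72 h at 37 °C. Viability was read as ATP-coupled CellTiter-Glo luminescence.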
HEK293 viab – GF-AFC viability counterscreen for inhibitors of alpha-synuclein gene (SNCA) expression; HEK-293-SNCA-luc viability, GF-AFC fluorescence, 24 h; Potency, µM (highest dose often 57.1 µM), without a hit: top-dose activity change, negative = cytotoxicity, hits mostly cytotoxic; hit rate 0.12% among 150,000;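 further: 0% = DMSO-treated cells and -100% = medium-only wells without cells; nearly all actives have a fitted effect of over 30% in size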
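Cytotoxicity counterscreen: after 24 h compound treatment of genome-edited SNCA-luciferase HEK-293 cells, live-cell protease substrate GF-AFC read by fluorescence after 30 min; activity scaled between DMSO (0%) and medium-only (-100%), curves Hill-fitted.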
SNCA expr inh – Primary qHTS assay for inhibitors of alpha-synuclein gene (SNCA) expression | HEK-293 SNCA-luciferase knock-in, luminescence, 24 h | Potency, µM (doses to about 57.2 µM), without a hit: top-dose activity change, negative = inhibition, usual class: inhibitors | hit rate 0.17% among 140,000 | AID 1671194, 2021;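 further: plate controls were DMSO cells for no effect and cell-free wells for full effect; nearly all actives have a fitted effect of over 45% in size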
Luciferase inh – Firefly luciferase inhibition profiling of diverse chemical library using quantitative high-throughput screening; purified P. pyralis luciferase, luminescence, biochemical; Potency, µM (titrated, usually from 115 µM), hits mostly inhibitors; hit rate 2.5% among 76,000; AID 1347043, 2019; further: nearly all actives have a fitted effect of over 65% in size
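FLuc 10nM, D-luciferin 10uM, ATP 10uM, Mg acetate 10mM, Tris acetate pH 7.5, Tween/BSA; cpd qHTS; enzyme added last; CCD luminescence.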
The depositor's hits bear a star; i = inactive; ? = inconclusive; · = no result shown; [ ] = dose if it differs, or a comment. The list is not random: actives were taken first. Their share in the collection is about 7.4%. Unless noted, the call rests on the fitted dose curve; in most records, active means well fitted curve in the direction sought with a large enough effect; inconclusive means small, poorly fitted or top-dose-only effect, or another doubt; inactive means no such curve, though single readings can be large; an effect the other way counts as inactive or inconclusive. Unless noted, on the % scale 0 is the no-effect control and ±100 the full control effect; potency means the concentration at half of the fitted maximal effect.

SMILES | NPR1 antag | HEK cytotox | NIH3T3 tox | HEK293 viab | SNCA expr inh | Luciferase inh
O=C(Nc1ccc(F)c(F)c1)N1CCc2c(c3ccccc3n2CC2CC2)C1 | -25% | 13µM* | ? | -10% | ? | i
COc1ccc(NC(=O)N[C@H]2CO[C@H]3[C@@H]2OC[C@@H]3n2nnnc2-c2ccc3c(c2)OCO3)cc1 | 0% | ? | ? | -6% | 5% | i
Cc1onc(C(=O)NCc2ccc3[nH]c(-c4ccc(F)cc4)c(C)c3c2)c1CO | ? | ? | ? | -21% | 0% | ?
COC(=O)N1CCC(C(=O)N2CCCC(c3nc4ncccc4[nH]3)C2)CC1 (stereo not given) | · | -5% | -18% | -3% | 13% | ·
COc1ccc(CN2C(=O)CO[C@H](c3ccc(NS(=O)(=O)c4ccc(F)cc4)cc3)[C@H]2CO)cc1 | 1% | -20% | 35µM* | 12% | 7% | i
Cc1ccc2c(n1)N(C)[C@H](CO)CCN(Cc1ccccc1F)C2 | -2%[70.6 µM] | -15%[172 µM] | -31%[174 µM] | 3%[87.6 µM] | 6%[87.6 µM] | i
COC1CN(c2cccc(F)c2)C12CCN(S(=O)(=O)c1cccs1)CC2 (stereo not given) | · | 18µM* | ? | -6% | -16% | ·
Cc1ccc(CNC(=O)C2CCc3nc(N4CCN(C(=O)C(C)C)CC4)sc3C2)o1 (stereo not given) | -4% | 79µM* | -17% | -1% | 70% | i
CCCc1nnc(C[C@@H]2C[C@@H](C(C)C)[C@H](CN3CCN(C(C)=O)CC3)C=C2C)o1 | -6%[70.6 µM] | 100µM* | -12%[174 µM] | -15%[87.6 µM] | -12%[87.6 µM] | i
COc1ccc(Cl)cc1C(=O)Nc1ccc2c(c1)CCC(=O)N2 | 0% | -3% | -20% | 0% | 3% | i
O=C(N[C@H]1[C@H](O)[C@H](O)C[C@@H]1c1ccc(C(F)(F)F)cc1)c1ccc2c(c1)OCCO2 | 0%[70.6 µM] | ? | 100µM* | ? | 0%[87.6 µM] | ?
Cc1cc(C)c(CNC(=O)c2cc(-c3ccccc3C)cc3c2OCCN3C)c(=O)[nH]1 | -30%[70.6 µM] | 89µM* | 45µM* | 4%[87.6 µM] | ? | i
COc1ccc2[nH]c3c(c2c1)CCNC31CCN(Cc2scnc2C)CC1 | 3% | ? | -24% | 9%[12.5 µM] | -3% | i
COCCc1noc([C@@H]2CN(Cc3ccc(C)o3)C[C@H]2CO)n1 | -2% | 2% | -17% | -2% | -1% | i
COc1cccc(-c2cnc3n[nH]c(-c4ccccc4)c3n2)c1 | -5%[70.6 µM] | 56µM* | 40µM* | 0%[87.6 µM] | ? | i
O=C(C1COc2ccccc2C1)N1CCC(n2c(=O)[nH]c3ccccc32)CC1 (stereo not given) | ? | 22µM* | ? | ? | -29% | i
O=C(O)c1cccc(-c2cc(C(F)(F)F)ccc2Cl)c1 | · | 5% | i | 4% | 21% | ·
COc1ccccc1Nc1ccnc(N2CCC(N[S+](=O)([O-])c3ccccc3)CC2)n1 | · | 32µM* | 32µM* | -21% | -22% | ·
CN1Cc2ccc(Nc3ccccc3)nc2C(C)(C(=O)NCc2ccc3c(c2)OCO3)C1 (stereo not given) | -15%[70.6 µM] | 79µM* | 50µM* | -10%[87.6 µM] | -5%[87.6 µM] | i
Cc1nn2c(c1-c1ccccc1OCc1ccccc1)N(C(=O)C1CCOCC1)CCC2 | -20%[70.6 µM] | ? | ? | -28%[87.6 µM] | ? | i
COc1ccccc1CC(=O)NCCn1ccn2nc(-c3ccc(C)c(C)c3)cc2c1=O | -5% | -6% | -23% | -3% | 6% | i
COc1ccccc1-c1cccc(CN2CCCC(C(=O)NCc3cccc(F)c3)C2)c1 (stereo not given) | · | 13µM* | ? | -14% | ? | ·
COc1cccc(-c2cc(-c3cccnc3)c3cncn3c2)c1OC | -1%[70.6 µM] | ? | ? | 4%[87.6 µM] | 12%[87.6 µM] | 50µM*
CS(=O)(=O)N(Cc1cccnc1)C1CN(C(=O)Nc2ccc3c(c2)OCCO3)C1 | 2% | 6% | i | 4% | 7% | 35µM*
COc1ccc(-c2noc(-c3nc(C(C)C)no3)n2)cc1 | -20% | ? | -5% | -1% | 74% | 11µM*
SMILES | NPR1 antag | HEK cytotox | NIH3T3 tox | HEK293 viab | SNCA expr inh | Luciferase inh
O=[S+]1([O-])NCC2(CCN(CC3CCNCC3)C2)Nc2ccccc21 (stereo not given) | 7% | -2% | -17% | 9% | -6% | i
COCc1ccc2c(c1)c(OC(C)(C)C(=O)NC1CCC(O)CC1)nn2CCC(C)C (stereo not given) | -5%[70.6 µM] | ? | 13µM* | -12%[87.6 µM] | ? | i
COc1cc(CNC(=O)c2nc(C(O)c3ccccn3)oc2C)cc(OC)c1 (stereo not given) | -16%[70.6 µM] | ? | 79µM* | -4%[87.6 µM] | -14%[87.6 µM] | i
Cc1nc(C2CC(O)C2)cc(N2CCN(C(=O)c3cccs3)CC2)n1 (stereo not given) | 3% | -17% | -27% | 2% | 75% | i
COc1cccc(CC(=O)N2CCC(Oc3ncccc3C(=O)N(C)C)C2)c1 (stereo not given) | -2% | -20% | -12% | 4% | 3% | i
Cc1ccc(-c2cc(N3CCC(CNC(=O)c4cccc(N(C)C)c4)CC3)n[nH]2)cc1 | -20% | ? | ? | -2% | 35% | ?
O=[S+]1([O-])NC2(CCCN(Cc3cccc4ccccc34)C2)CNc2ccccc21 (stereo not given) | -16% | ? | ? | 0% | -8% | i
COC(=O)CNC(=O)C1CCCN(Cc2cccc(-c3ccccc3OC)c2)C1 (stereo not given) | · | -26% | ? | 4% | 2% | ·
Cc1noc(C)c1[S+](=O)([O-])N1CCCN(c2ccc3nnc(-c4ccccc4)n3n2)CC1 | · | 79µM* | -30% | · | · | ·
COC(=O)[C@@H]1Cc2ncn(C)c2CN1S(=O)(=O)c1ccc(OC)cc1 | -1%[70.6 µM] | i | -29%[174 µM] | -1%[87.6 µM] | ? | i
CC(C)NC(=O)c1ccc(-c2ccc(N3CCCCCC3)nc2)cc1 | ? | ? | ? | -11% | 63% | i
O=C(NC1CCN(c2cc(-c3ccc(F)cc3)[nH]n2)C1)c1ccccc1 (stereo not given) | -14% | ? | ? | -6% | 4% | i
COc1ccc(-c2cc(-c3ccncc3)c3cncn3c2)cc1OC | 1%[70.6 µM] | ? | 25µM* | -6%[87.6 µM] | 1%[87.6 µM] | i

Compound activity (PubChem)
